The values that follow come from PubChem BioAssay (NCI).

Assay [1] can be described thus: NCI Yeast Anticancer Drug Screen. Data for the rad50 strain (AID 155).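 Also: 0% = growth of vehicle-only cultures of the same strain.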 The settings on record: S. cerevisiae rad50 strain growth inhibition; at 50.0 µM; hits give high values. The gist of the method: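 Readout: growth inhibition relative to vehicle-treated cultures. Compound exposure was carried out in a genetically defined yeast strain deficient in DNA damage repair.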

The nature of assay [2]: NCI Yeast Anticancer Drug Screen. Data for the mec2-1 strain (AID 157). The conditions noted are these: S. cerevisiae mec2-1 strain, at 50.0 µM, hits give high values. The gist of the method: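 Vehicle-treated cultures served as reference for growth inhibition of compound-exposed mec2-1 yeast.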
A short description of assay [3]: NCI Yeast Anticancer Drug Screen. Data for the sgs1 mgt1 strain (AID 161).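 Also: 0% = growth of cultures given vehicle only.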 The settings on record: S. cerevisiae sgs1 mgt1 strain, at 50.0 µM, hits give high values. The gist of the method:
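Inhibition of yeast growth, normalised to vehicle-treated controls, is reported for a strain bearing genetic alterations in DNA damage repair.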

Assay [4] can be described thus: NCI Yeast Anticancer Drug Screen. Data for the cln2 rad14 strain (AID 165).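 Also: 0% = growth equal to vehicle treated cultures.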 The settings on record: S. cerevisiae cln2 rad14 strain, at 50.0 µM, hits give high values. The gist of the method:
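Each compound was tested on cln2 rad14 yeast. Inhibition of growth was calculated against vehicle-exposed controls.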

Assay [5] in a line: NCI Yeast Anticancer Drug Screen. Data for the bub3 strain (AID 167). The conditions noted are these: S. cerevisiae bub3 mutant strain, at 50.0 µM, hits give high values. In a few lines:
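Readout: yeast growth inhibition, expressed relative to vehicle-only wells. The test organism is a mutant strain from a panel with lesions in DNA repair or checkpoint genes.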

Assay [6] can be described thus: NCI Yeast Anticancer Drug Screen. Data for the mlh1 rad18 strain (AID 175). The settings on record: S. cerevisiae mlh1 rad18 strain growth inhibition; at 50.0 µM; hits give high values. In a few lines: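 Vehicle-treated cultures served as the reference for growth inhibition in a yeast strain carrying DNA damage repair alterations exposed to each compound.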

Each structure is given as a SMILES string. Compounds without any hit were thinned out: in the full panel of roughly 79,000, 15% have a hit. A number with no mark means an inactive call. Activity calls are given as the source filed them. Rule as the data show it: active = growth inhibition above about 70%; inactive = the rest. Where a SMILES comes first, the peptide text is derived from it. The star is where a group is joined. Cbz = O=C(OCc1ccccc1)*; OBn = c1ccc(CO*)cc1

Consider `CCOC1(C)OC2OC(COC(C)=O)C(OC(C)=O)C(OC(N)=O)C2O1` (stereo not given), for which the growth inhibition in assay [1] is -11.8%; in assay [2] it was 0.05%; in assay [3] it was -5.75%; in assay [4], -34%; in assay [5], -1.15%; in assay [6], 15.2%.

For the compound `O=c1[nH]c2ccccc2c(O)c1/C=N/C(=S)NCc1ccccc1`, the growth inhibition in assay [1] is -23.1%; in assay [2], -23.8%; in assay [3] it was 3.95%; in assay [4], 0.2%; in assay [5], 0.7%; in assay [6], -37.2%.

With `NC(=O)NC12CC3CC(CC(F)(C3)C1)C2`, the growth inhibition in assay [1] is -19.6%; in assay [2], -29.1%; in assay [3], -29.7%; in assay [4], -0.95%; in assay [5], -47.5%; in assay [6], -9.85%.

With `O=C(Oc1ccc[nH]c1=O)C1CCC1`, the growth inhibition in assay [1] is -15.3%; in assay [2], 3%; in assay [3], -0.55%; in assay [4] it was 2.7%; in assay [5] it was 12.8%; in assay [6], -4.75%.

As to `c1ccc(C[S][Sn]([c]2ccccc2)([c]2ccccc2)[c]2ccccc2)cc1`, the growth inhibition in assay [1] was 97.5% (active); in assay [2], 96.2% (active); in assay [3], 97% (active); in assay [4], 94.4% (active); in assay [5], 97% (active); in assay [6], 93% (active).

In the case of `CCCCc1c2c(nn1C(C)=O)C(=O)C=C(Nc1ccccc1)C2=O`, the growth inhibition in assay [1] is 21.8%; in assay [2], 21.8%; in assay [3] it was 19.7%; in assay [4], -7.65%; in assay [5], 4.7%; in assay [6] it was 9.5%.

As to `Cc1ccccc1NC(=O)CS`, the growth inhibition in assay [1] was 17.6%; in assay [2], 31.9%; in assay [3] it was 31.2%; in assay [4] it was -21%; in assay [5] it was 29.2%; in assay [6], 33.2%.

On to `Cn1c(=O)c2[nH]c(C3CCCCCC3)nc2n(C)c1=O`, for which the growth inhibition in assay [1] is 13.6%; in assay [2], -9.7%; in assay [3], -9.4%; in assay [4], -4.1%; in assay [5], 7.25%; in assay [6], -1.8%.

With `CN=C1SC(C)(C)NN1C`, the growth inhibition in assay [1] was 9.2%; in assay [2], 1.85%; in assay [3], 4.35%; in assay [4] it was -32%; in assay [5], -6.4%; in assay [6], 12.8%.

Turning to `[N-]=[N+]=NC(=O)c1cccc2c1Cc1ccccc1-2`, the growth inhibition in assay [1] was 8.85%; in assay [2], 0.75%; in assay [3] it was -4.05%; in assay [4] it was -40.9%; in assay [5] it was -11.5%; in assay [6], -0.4%.

On to `O=S(=O)(/C=C/c1ccc(Cl)cc1Cl)Cc1ccccc1CS(=O)(=O)/C=C/c1ccc(Cl)cc1Cl`, for which the growth inhibition was 4.85% in assay [1]; 5.3% in assay [2]; -27.6% in assay [3]; -20.8% in assay [4]; 6.95% in assay [5]; -9.15% in assay [6].

As for `CCCCC/C(=N\Nc1ccc([N+](=O)[O-])cc1[N+](=O)[O-])c1ccc(-c2ccccc2)cc1`, the growth inhibition was 13.9% in assay [1]; 6.05% in assay [2]; -6.9% in assay [3]; 19.1% in assay [4]; -5.95% in assay [5]; 0.6% in assay [6].

For `CCC(=O)O[C@@H]1C2C(OC(C)=O)C34COC(C)([C@@H]3C3C(C[C@]3(C)OC(C)=O)[C@@H](OC(=O)c3ccccc3)C4=O)[C@H](OC(C)=O)[C@@]2(OC(C)=O)C[C@@H]1C` (stereo not given in full), the growth inhibition in assay [1] is 4.2%; in assay [2], -6.65%; in assay [3], 4.85%; in assay [4], 0.45%; in assay [5] it was 9.95%; in assay [6] it was 4.35%.

Take `O=C(NC(CO)C(=O)N1CCCC1C(=O)OCc1ccccc1)OCc1ccccc1` (stereo not drawn) (Cbz-Ser-Pro-OBn; configuration not given here): the growth inhibition is 8.55% in assay [1]; 7% in assay [2]; 7.05% in assay [3]; 23.9% in assay [4]; 4.45% in assay [5]; 7.6% in assay [6].

For `CN1CCCn2c(nc3ccccc3c2=O)C1`, the growth inhibition was -1.4% in assay [1]; -4.65% in assay [2]; -5.55% in assay [3]; 14.5% in assay [4]; -0.5% in assay [5]; -4.35% in assay [6].

As to `C=C(C)COC(OCC(=C)C)C(C)C`, the growth inhibition in assay [1] was 26.4%; in assay [2] it was 3.05%; in assay [3], 3.45%; in assay [4], 9.35%; in assay [5], 22.2%; in assay [6] it was 12.2%.

As for `C[N+](C)(C)CC(=O)NN`, the growth inhibition in assay [1] is 10.1%; in assay [2], -0.8%; in assay [3], -21.7%; in assay [4], -17.6%; in assay [5], -18%; in assay [6], 38.6%.

Consider `Clc1ccc(-c2nnc3c4ccccc4ccn23)cc1`, for which the growth inhibition in assay [1] was 14.5%; in assay [2], -11.1%; in assay [3], -5.1%; in assay [4] it was 9.55%; in assay [5], -3.95%; in assay [6], 1%.

For `CC1c2c(cc(=O)n(C)c2O)C(=O)N1Cc1ccccc1` (stereo not given), the growth inhibition in assay [1] is 2%; in assay [2], 5.75%; in assay [3], 8.7%; in assay [4], -2.6%; in assay [5] it was 2.45%; in assay [6], -9.4%.

For `Brc1ccccc2cc(-c3ccccc3)nc1-2`, the growth inhibition was 54.9% in assay [1]; 30.5% in assay [2]; 34.5% in assay [3]; 19.9% in assay [4]; 37.2% in assay [5]; -7% in assay [6].
